PubChem BioAssay (NCI)
Compounds without any hit were thinned out: in the full panel of roughly 79,000, 15% have a hit. Values without a mark were called inactive. The source made the active and inactive calls. No stated cut-off is given here; in the data, active means growth inhibition above about 70%; inactive means the rest.

Assay: NCI Yeast Anticancer Drug Screen. Data for the mec2-1 strain (AID 157)
Details: S. cerevisiae mec2-1 strain, stronger effect = higher value
Protocol: Growth inhibition of yeast strains with defined genetic alterations is measured as a screen for potential anti-cancer activity. Selected strains with alterations in DNA damage repair or cell cycle control were exposed to compounds and growth inhibition was measured relative to vehicle treated controls. The strain used in this assay is mec2-1

[1] = at 5.0 µM (retest, dose inferred, filed as 0.5)
[2] = at 50.0 µM (retest, dose inferred, filed as 5.0)

Compound | growth inhibition [1] | growth inhibition [2] | growth inhibition (at 50.0 µM)
NC(=O)c1cc([N+](=O)[O-])c(Cl)c([N+](=O)[O-])c1Cl | 41% | 78% (active) | 86.7% (active)
Cc1cc(CCN)c(C)c2c1oc1ccccc12 | -7% | 88% (active) | 70.2% (active)
CO/C1=C\C(C)=C\C(C)C(O)C(C)C/C(C)=C/C=C/C(OC)C(C(C)C(O)C(C)C2(O)CC(O)C(C)C(C(C)C)O2)OC1=O (configuration not stated) | -11% | 59% | 77.3% (active)
CCOP(=S)(OCC)SCc1c(C)c(C)c(CSP(=S)(OCC)OCC)c(C)c1C | -4% | -2% | -3.75%
O=[N+]([O-])c1ccc(CS(=O)(=O)C(Cl)Cl)o1 | -1% | 52% | 59.5%
CCCC(C)c1ccccc1OP(=S)(S)Oc1ccccc1C(C)CCC (configuration not stated) | -2% | -1% | 97.8% (active)
CC1(C)N=C(N)N=C(N)N1c1ccc(OCCCCNC(=O)Nc2ccc(S(=O)(=O)F)cc2)c(Cl)c1 | -2% | 97% (active) | 99.3% (active)
O=C([CH-]C(=O)c1ccccc1)c1ccccc1.O=C([CH-]C(=O)c1ccccc1)c1ccccc1.[La+3].[OH-].[OH3+] | 23% | 23% | 93.5% (active)
CC(=O)O[C@H]1C(=O)O[C@@H]2C[C@H]3C(C)=CC(=O)[C@@H](O)[C@]3(C)[C@H]3[C@@]4(O)OC[C@]32[C@@H]1[C@@H](C)[C@H]4O | 31% | 78% (active) | 51.2%
O=c1s[se]c2ccccc12 | 13% | 99% (active) | 87.1% (active)
CCCCCCC(=O)[O][Hg][c]1ccccc1 | 100% (active) | 100% (active) | 99.7% (active)
COc1ccc([Se][Se]c2ccc(OC)cc2OC)c(OC)c1 | 23% | 23% | 89.8% (active)
O=C1c2c(ccc3ccccc23)CN2CCCCC12 (configuration not stated) |  |  | 19.6%
CC(=O)c1ccc([As](=O)(O)O)cc1 |  |  | -20.4%
C=CCc1cc(C=C(C#N)C#N)cc(OC)c1O |  |  | -2.85%
NNC(=O)c1ccc(N)cc1 |  |  | -9.75%
O=C(OCCOCCOC(=O)C(Cl)(Cl)Cl)C(Cl)(Cl)Cl |  |  | -33.1%
Cc1cc(Cl)ccc1OCCCC(=O)O |  |  | 16.2%
